# Laboratory results as given in ChEMBL document CHEMBL1961873, “Compounds: GSK PKIS; Assays: Nanosyn kinase panel” (2012).
# Experiments:
# [1] = biological target: Glycogen synthase kinase-3 beta (Homo sapiens) (UniProt P49841); details: at 1 µM;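 further: reported values are mean percent inhibition of GSK3B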
# [2] = biological target: Homeodomain-interacting protein kinase 1 (Homo sapiens) (UniProt Q86Z02); details: at 0.1 µM
# [3] = biological target: Homeodomain-interacting protein kinase 1 (Homo sapiens) (UniProt Q86Z02); details: at 1 µM
# [4] = biological target: T1, Homeodomain-interacting protein kinase 4 (Homo sapiens) (UniProt Q8NE63); details: at 0.1 µM
# T1 sequence (whole entry): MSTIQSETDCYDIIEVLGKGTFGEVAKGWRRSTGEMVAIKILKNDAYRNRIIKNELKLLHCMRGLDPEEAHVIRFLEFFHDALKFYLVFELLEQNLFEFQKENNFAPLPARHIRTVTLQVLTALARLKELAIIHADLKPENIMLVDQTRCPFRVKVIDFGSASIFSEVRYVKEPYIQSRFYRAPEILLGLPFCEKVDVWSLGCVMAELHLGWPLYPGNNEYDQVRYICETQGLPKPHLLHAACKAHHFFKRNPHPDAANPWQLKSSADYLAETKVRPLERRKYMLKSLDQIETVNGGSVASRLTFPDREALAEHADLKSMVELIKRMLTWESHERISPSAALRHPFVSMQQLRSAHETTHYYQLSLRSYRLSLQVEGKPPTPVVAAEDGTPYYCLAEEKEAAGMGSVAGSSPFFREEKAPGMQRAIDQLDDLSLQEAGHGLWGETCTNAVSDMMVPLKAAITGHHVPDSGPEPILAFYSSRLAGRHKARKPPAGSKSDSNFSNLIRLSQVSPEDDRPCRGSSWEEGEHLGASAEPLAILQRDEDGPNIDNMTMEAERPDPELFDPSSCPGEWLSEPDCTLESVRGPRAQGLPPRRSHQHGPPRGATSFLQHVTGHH
# [5] = biological target: T1, Homeodomain-interacting protein kinase 4 (Homo sapiens); details: at 1 µM
# [6] = biological target: Mitogen-activated protein kinase 9 (Homo sapiens) (UniProt P45984); details: at 0.1 µM
# Sequence of Mitogen-activated protein kinase 9 (Homo sapiens) (P45984 whole entry, looked up): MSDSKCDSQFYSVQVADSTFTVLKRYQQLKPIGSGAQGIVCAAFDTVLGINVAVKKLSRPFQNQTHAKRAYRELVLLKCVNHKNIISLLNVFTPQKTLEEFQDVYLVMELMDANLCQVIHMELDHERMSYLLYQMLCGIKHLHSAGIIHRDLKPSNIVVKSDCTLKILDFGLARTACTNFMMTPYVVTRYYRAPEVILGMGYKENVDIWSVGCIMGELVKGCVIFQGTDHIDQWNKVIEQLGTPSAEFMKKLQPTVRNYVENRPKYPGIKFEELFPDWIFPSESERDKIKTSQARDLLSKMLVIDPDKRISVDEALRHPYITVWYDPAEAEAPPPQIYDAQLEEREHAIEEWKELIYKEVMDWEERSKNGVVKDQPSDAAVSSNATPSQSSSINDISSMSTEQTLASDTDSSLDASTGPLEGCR
# [7] = biological target: Mitogen-activated protein kinase 9 (Homo sapiens) (UniProt P45984); details: at 1 µM
# [8] = biological target: Mitogen-activated protein kinase 1 (Homo sapiens) (UniProt P28482); details: at 0.1 µM
# Sequence of Mitogen-activated protein kinase 1 (Homo sapiens) (P28482 whole entry): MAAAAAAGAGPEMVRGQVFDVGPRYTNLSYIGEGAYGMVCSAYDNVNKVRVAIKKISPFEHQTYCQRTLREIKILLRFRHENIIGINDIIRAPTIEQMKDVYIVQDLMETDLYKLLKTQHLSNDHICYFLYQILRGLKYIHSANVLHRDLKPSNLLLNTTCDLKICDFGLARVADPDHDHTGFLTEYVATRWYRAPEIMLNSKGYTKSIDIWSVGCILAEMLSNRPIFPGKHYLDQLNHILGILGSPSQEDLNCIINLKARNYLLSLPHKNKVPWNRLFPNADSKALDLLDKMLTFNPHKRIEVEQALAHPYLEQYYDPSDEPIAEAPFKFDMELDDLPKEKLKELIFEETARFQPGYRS
# [9] = biological target: Mitogen-activated protein kinase 1 (Homo sapiens) (UniProt P28482); details: at 1 µM
# [10] = biological target: Mitogen-activated protein kinase 3 (Homo sapiens) (UniProt P27361); details: at 0.1 µM;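 further: each value is a mean inhibition figure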
# Sequence of Mitogen-activated protein kinase 3 (Homo sapiens) (P27361 whole entry): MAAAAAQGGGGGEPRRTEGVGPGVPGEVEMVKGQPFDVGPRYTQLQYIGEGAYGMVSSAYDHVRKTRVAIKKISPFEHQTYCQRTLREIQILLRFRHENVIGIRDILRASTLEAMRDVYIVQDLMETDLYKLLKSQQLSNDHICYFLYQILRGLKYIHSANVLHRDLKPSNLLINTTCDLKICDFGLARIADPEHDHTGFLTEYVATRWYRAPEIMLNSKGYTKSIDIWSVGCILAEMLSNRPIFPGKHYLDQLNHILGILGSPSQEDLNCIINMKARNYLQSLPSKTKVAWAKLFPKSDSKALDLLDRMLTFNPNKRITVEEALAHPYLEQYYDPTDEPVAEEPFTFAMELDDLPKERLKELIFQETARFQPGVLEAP
# Sequence of Glycogen synthase kinase-3 beta (Homo sapiens) (P49841 whole entry, looked up): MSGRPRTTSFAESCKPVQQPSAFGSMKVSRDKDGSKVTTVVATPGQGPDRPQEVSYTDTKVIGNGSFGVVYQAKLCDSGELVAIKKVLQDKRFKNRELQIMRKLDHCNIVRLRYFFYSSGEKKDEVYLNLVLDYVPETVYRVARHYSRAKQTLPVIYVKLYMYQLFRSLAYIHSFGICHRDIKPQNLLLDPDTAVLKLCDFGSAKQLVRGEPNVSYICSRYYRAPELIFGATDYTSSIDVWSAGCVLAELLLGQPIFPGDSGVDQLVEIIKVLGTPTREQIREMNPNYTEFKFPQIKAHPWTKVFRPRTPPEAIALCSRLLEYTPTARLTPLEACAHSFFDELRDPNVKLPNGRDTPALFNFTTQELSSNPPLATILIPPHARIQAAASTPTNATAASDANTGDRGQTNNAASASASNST
# Sequence of Homeodomain-interacting protein kinase 1 (Homo sapiens) (Q86Z02 whole entry, looked up): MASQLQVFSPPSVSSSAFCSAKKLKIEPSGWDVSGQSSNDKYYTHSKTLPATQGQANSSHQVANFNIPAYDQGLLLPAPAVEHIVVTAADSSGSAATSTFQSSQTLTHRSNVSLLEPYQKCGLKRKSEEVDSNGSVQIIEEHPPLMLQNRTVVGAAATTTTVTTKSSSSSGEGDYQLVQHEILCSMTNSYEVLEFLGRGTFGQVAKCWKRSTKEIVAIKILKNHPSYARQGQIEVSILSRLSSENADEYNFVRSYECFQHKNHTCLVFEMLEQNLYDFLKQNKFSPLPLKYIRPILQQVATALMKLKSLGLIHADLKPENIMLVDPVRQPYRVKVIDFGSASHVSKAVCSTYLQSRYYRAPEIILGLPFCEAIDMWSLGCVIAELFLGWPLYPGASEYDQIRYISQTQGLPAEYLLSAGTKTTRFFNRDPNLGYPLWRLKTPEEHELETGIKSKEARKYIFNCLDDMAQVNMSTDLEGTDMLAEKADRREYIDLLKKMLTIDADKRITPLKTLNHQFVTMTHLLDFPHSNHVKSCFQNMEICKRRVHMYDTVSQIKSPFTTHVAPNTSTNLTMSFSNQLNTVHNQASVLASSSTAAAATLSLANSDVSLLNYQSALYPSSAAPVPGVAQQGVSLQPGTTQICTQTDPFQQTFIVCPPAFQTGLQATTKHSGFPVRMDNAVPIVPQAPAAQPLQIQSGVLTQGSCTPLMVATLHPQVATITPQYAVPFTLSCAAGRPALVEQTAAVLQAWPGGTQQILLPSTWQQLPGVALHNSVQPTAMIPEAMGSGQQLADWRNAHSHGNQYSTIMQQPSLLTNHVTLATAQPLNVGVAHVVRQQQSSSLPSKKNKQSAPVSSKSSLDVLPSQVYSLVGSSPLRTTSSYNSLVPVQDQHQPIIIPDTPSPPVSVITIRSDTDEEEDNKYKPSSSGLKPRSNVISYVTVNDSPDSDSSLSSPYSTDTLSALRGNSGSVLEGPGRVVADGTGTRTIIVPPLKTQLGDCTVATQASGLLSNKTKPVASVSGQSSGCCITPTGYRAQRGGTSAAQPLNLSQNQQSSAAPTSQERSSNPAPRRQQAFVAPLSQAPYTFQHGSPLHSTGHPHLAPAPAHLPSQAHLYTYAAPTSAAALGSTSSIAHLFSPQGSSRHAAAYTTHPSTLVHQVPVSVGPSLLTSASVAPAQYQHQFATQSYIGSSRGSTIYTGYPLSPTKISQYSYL
Structure (SMILES),inhibition [1],inhibition [2],inhibition [3],inhibition [4],inhibition [5],inhibition [6],inhibition [7],inhibition [8],inhibition [9],inhibition [10]
NS(=O)(=O)c1cccc(Nc2cc(-c3ccc(F)cc3)n[nH]2)c1,9.59%,2.17%,7.35%,1.27%,6.82%,1.28%,4.86%,4.24%,3.83%,4.14%
COc1cccc(-n2ncc3c(N/N=C/c4ccc(S(C)(=O)=O)cc4)ncnc32)c1,79%,21.4%,64.3%,18.3%,60.6%,1.92%,4.9%,1.63%,1.93%,2.27%
COc1cc2ncnc(Nc3ccc(C)c(O)c3)c2cc1OC,11.2%,2.85%,2.79%,3.31%,9.35%,4.57%,5.02%,5.5%,7.98%,4.96%
O=C1Nc2ccccc2/C1=C/Nc1ccc2[nH]c(=O)[nH]c2c1,12%,1.38%,6.25%,2.76%,5.62%,4.66%,12.5%,5.93%,5.63%,5.69%
O=C1Nc2ccc(-c3cccnc3)cc2C1=Cc1cc(Br)c(O)c(Br)c1,21.4%,2.42%,22.4%,2.35%,13.8%,1.52%,3.04%,6.12%,3.37%,4.06%
N#Cc1c(NC(=O)c2ccccc2F)sc2c1CCCC2,-0.09%,-4.32%,-0.26%,-0.44%,1.41%,-2.15%,2.33%,-0.94%,-1.13%,-1.39%
Cc1cc(O)cc(C)c1/C=C/c1cncc(C(=O)N(C)C)c1,9.44%,0.32%,4.88%,4.28%,7.94%,-0.29%,2.38%,2.76%,2.51%,3.48%
Cc1ccc(Nc2ccnc(Nc3cccc(C(N)=O)c3)n2)cc1O,17.4%,-4.04%,0.47%,2.33%,10.8%,3.91%,14.6%,4.59%,4.19%,3.66%
C[C@@H](Oc1cc(-n2cnc3ccc(OC[C@@H](O)CO)cc32)sc1C(N)=O)c1ccccc1Cl,4.23%,-0.81%,4.78%,1.18%,9.28%,-0.38%,-0.96%,-3.13%,-1.64%,-0.87%
Nc1nccc(C#Cc2cncnc2Nc2ccc(OCc3cccc(F)c3)c(Cl)c2)n1,10.5%,-0.05%,6.94%,4.23%,8.43%,3.97%,4.23%,3.54%,4.87%,1.83%
Cc1ccc2c(-c3ccnc(Nc4ccc5c(c4)OCCO5)n3)c(-c3ccc(C(F)(F)F)cc3)nn2n1,10.2%,-4.36%,0.03%,-0.51%,-0.85%,-0.33%,4.2%,1.99%,2.01%,2.57%
CN(C)c1cc2c(Nc3ccc4c(cnn4Cc4ccccc4)c3)ncnc2cn1,4.25%,-0.5%,2.06%,0.72%,0.89%,2.84%,2.39%,1.31%,3.41%,0.27%
COc1ccc(-c2nn3ncccc3c2-c2ccnc(Nc3cccc(C(F)(F)F)c3)n2)cc1,3.78%,0.13%,-1.85%,0.75%,1.33%,3.29%,8.16%,6.52%,5.12%,0.87%
c1ccc(Nc2ncc(-c3ccccc3)o2)cc1,13.3%,-2.56%,3.15%,1.19%,6.31%,6.78%,12.9%,6.94%,7.41%,6.5%
NS(=O)(=O)c1ccc(-c2cc3ccncc3cc2OCc2ccccc2)cc1,3.98%,1.69%,4.62%,3.58%,6.62%,3.39%,6.21%,5.32%,3.37%,4.03%
ON=C1CCc2cc(-c3nc(C4CCNCC4)[nH]c3-c3ccncc3)ccc21,4.56%,-5.24%,0.65%,-1.3%,2.78%,2.05%,3.06%,-1.76%,1.85%,1.87%
CN1CCN(C(=O)c2ccc(NC(=O)Nc3ccc(N(C)c4ccnc(Nc5ccc(CS(C)(=O)=O)cc5)n4)cc3)cc2)CC1,4.51%,-3.22%,5.55%,0.53%,9.14%,0.8%,12.4%,1.77%,11.2%,2.64%
CS(=O)(=O)Nc1cccc(-c2ccc3c(NC(=O)C4CC4)n[nH]c3c2)c1,9.5%,-3.76%,0.93%,-0.79%,-0.86%,2.2%,0.27%,-0.71%,1.14%,2.44%
CN(C)C(=O)O[C@H]1CN[C@H](C#Cc2cc3ncnc(Nc4ccc(OCc5cccc(F)c5)c(Cl)c4)c3s2)C1,4.1%,-0.07%,0.31%,0.17%,1.29%,2.26%,6.8%,-0.55%,2.89%,1.44%
Cc1ccc(C(=O)NC2CC2)cc1-c1ccc2[nH]ncc2c1,1.14%,-4.85%,0.04%,0.67%,5.11%,-0.5%,-1.51%,-3.82%,-5.22%,-2.68%

Structure (SMILES),inhibition [1],inhibition [2],inhibition [3],inhibition [4],inhibition [5],inhibition [6],inhibition [7],inhibition [8],inhibition [9],inhibition [10]
NS(=O)(=O)c1ccc(N/N=C2\C(=O)Nc3ccc(Cl)cc32)cc1,54.1%,2.46%,10.2%,2.99%,7.64%,3.27%,4.35%,6.29%,4.79%,4.87%
NS(=O)(=O)c1ccc(NC=C2C(=O)Nc3ccc4ncsc4c32)cc1,71.8%,14.2%,47.4%,2.67%,21.7%,8.45%,36.1%,11%,47.4%,7.04%
COc1cc2ncn(-c3cc(OCc4ccccc4S(C)(=O)=O)c(C#N)s3)c2cc1OC,8.83%,2.2%,28%,52.5%,79%,2.5%,6.08%,1.98%,5.43%,3.11%
C[C@@H](Oc1cc(-n2cnc3ccc(OCC4CCN(C)CC4)cc32)sc1C(N)=O)c1ccccc1C(F)(F)F,2.74%,-3.51%,9.66%,4.86%,32.3%,-0.81%,-1.11%,0.24%,0.02%,-1.53%
c1ccc(Cc2nc3ccc(Nc4ncnc5ccccc45)cc3[nH]2)cc1,7.73%,6.99%,9.6%,4.87%,9.82%,1.51%,3.95%,3.59%,3.76%,2.28%
CCCN1CCCC(c2ccc(Nc3nc(Nc4cc(F)ccc4C(N)=O)c4cc[nH]c4n3)c(OC)c2)C1 (stereo not given),4.25%,46%,79.5%,58.1%,84.3%,70.3%,91.3%,8.06%,36.5%,5.61%
COc1ccc2ncnc(Nc3ccc(OCc4ccccc4)cc3)c2c1,0.7%,0.26%,3.41%,0.67%,1.18%,3.85%,2.97%,2.37%,2.37%,4.06%
CCS(=O)(=O)c1ccc(OC)c(Nc2nccc(N(C)c3ccc4c(C)n[nH]c4c3)n2)c1,1.7%,-2.02%,1.03%,0.52%,1.15%,3.79%,2.08%,5.51%,5.64%,4.15%
CCOc1nccc2c1nc(-c1nonc1N)n2CC,11.9%,5.35%,9.39%,6.7%,12.2%,1.55%,1.43%,4.78%,4.07%,5.64%
COC(=O)c1ccc2c(c1)C(=Cc1cc(Br)c(O)c(Br)c1)C(=O)N2,44.2%,10.2%,60.8%,4.27%,35%,4.88%,11%,3.12%,6.19%,4.78%
Cc1ccc(NC(=O)CC2CC2)cc1-c1ccc(C(=O)NCC2CC2)cc1,3.08%,-0.11%,1.56%,2.64%,4.19%,3.4%,3.8%,2.01%,3.96%,5.26%
Cc1ccc(O)cc1Nc1ccnc2ccc(S(C)(=O)=O)cc12,3.47%,-0.12%,1.59%,2.64%,8.27%,4.77%,5.22%,5.91%,5.63%,5.26%
COc1cc(/C=N/Nc2ncnc3c2cnn3C(C)C)ccc1O,32.9%,0.71%,16.1%,1.74%,19.6%,2.63%,3.44%,1.48%,2.57%,1.63%
Cc1cc(-c2ccccn2)cc(C)c1/C=C/c1cncc(-c2nn[nH]n2)c1,13.7%,1.03%,5.14%,1.94%,7.19%,5.13%,9.24%,4.92%,7.24%,5.71%
N#Cc1cccc(Nc2nccc(-c3cnn4ncccc34)n2)c1,88.1%,82.9%,89.3%,79.9%,88.1%,10.4%,44.3%,15.6%,59.4%,8.27%
Nc1nccc(-c2c(-c3ccc(F)cc3)ncn2CCCN2CCOCC2)n1,4.68%,0.97%,-1.48%,0.18%,-0.66%,4.45%,15.8%,6.64%,4.64%,3.65%
O=C(Nc1ccc(Oc2ccc3[nH]c(NC(=O)c4ccco4)nc3c2)cc1)Nc1cc(C(F)(F)F)ccc1F,1.83%,-4.45%,-2.14%,13.6%,66.3%,0.08%,2.67%,0.81%,0.8%,1.59%
CCS(=O)(=O)c1ccc(OC)c(Nc2ncc(-c3cccc(OC)c3)o2)c1,11.2%,7.9%,48.3%,19.5%,65.7%,3.19%,6.62%,1.59%,1.18%,-0.18%
Oc1cccc(-c2nc(-c3ccccc3)[nH]c2-c2ccncc2)c1,18.9%,1.65%,4.29%,10.7%,44.9%,2.02%,10.7%,5.56%,5.82%,3.48%
